Inconclusive results are not listed. Entries that show only a call come without a potency. Calls of active or inactive are those of the source. The call rests on the fitted dose curve; in most records, active means well fitted inhibition curve with a large enough effect; inconclusive means small, poorly fitted or top-dose-only effect; inactive means flat fitted curve, though single readings scatter.

Sequence of Calcium and integrin-binding protein 1 (Homo sapiens) (Q99828 whole entry, looked up): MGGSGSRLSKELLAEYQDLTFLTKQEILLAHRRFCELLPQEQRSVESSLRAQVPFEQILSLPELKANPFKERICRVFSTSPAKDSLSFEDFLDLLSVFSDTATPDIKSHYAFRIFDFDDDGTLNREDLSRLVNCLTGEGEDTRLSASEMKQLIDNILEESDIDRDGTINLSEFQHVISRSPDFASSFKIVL

The assay has as its target Calcium and integrin-binding protein 1 (Homo sapiens) (UniProt Q99828). Description: Primary qHTS for Identification of Calcium Integrin Binding Protein 1 (CIB1) Competitor (AID 1508620).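 Further: GST tagged CIB1 binding a fluorescein labelled alphaIIb integrin peptide tracer; top concentration of the series differs between compounds.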 As to conditions: CIB1-GST / FITC-alphaIIb peptide fluorescence polarization; series mostly up to 57.7 µM. The source says: Assay Provider: Ulhas P. Naik, PhD Sidney Kimmel Medical College Thomas Jefferson University, Philadelphia, PA Primary function of platelets is to maintain hemostasis. At the site of vascular injury, platelets adhere to adhesive proteins such as collagen and von Willebrand factor. Adherent platelets are activated and generate soluble platelet agonists such as thrombin, ADP and thromboxane A2. Following exposure of circulating platelets to these agonists, results in platelet shape change, granule secretion and activation of platelet integrin alphaIIb-beta3. Ligand binding to activated integrin alphaIIb-beta3 triggers outside-in signaling, leading to platelet aggregation, stabilization of platelet plug, and clot retraction. Upon atherosclerotic plaque rupture also causes platelet plug formation, which underlies a number of cardiovascular diseases such as myocardial infraction and stroke. A number of anti-platelet drugs such as aspirin, clopidogrel, prasugrel, vorapaxar, and eptifibatide are currently available to prevent the thrombotic complications. However, these anti-platelet agents have several limitations including inherent variability in individual responses, developing resistance, and serious bleeding side effects. For these reasons they are not suitable for long-term protection. Based on the experiences with current anti-platelet drugs, it appears that the most useful therapeutic approach is to intersect the secondary responses such as integrin outside-in signaling or recruitment of platelets by TxA2 and secreted ADP. Compounds, which can largely preserve the primary hemostatic function of platelets but inhibit secondary response will be most desired therapeutic agents for treatment of cardiovascular disease. CIB1 is a calcium integrin binding protein, which specifically interact with the alphaIIb subunit of integrin alphaIIb-beta3. Binding of CIB1 to alphaIIb regulates the outside-in signaling in platelets, which is needed for thrombus stabilization and thrombus growth. […] Therefore, we propose that discovery of a small molecule that can prevent the association of CIB1 and alphaIIb-beta3 will be a potential anti-platelet agent that can block the thrombus formation without undue effect on hemostasis. Reference: [1] Naik MU, Nigam A, Manrai P, et al. CIB1 deficiency results in impaired thrombosis: the potential role of CIB1 in outside-in signaling through integrin alpha IIb beta 3. J Thromb Haemost.
PROTOCOL TABLES SEQUENCE No. (1, 2, 3, etc.); […] (e.g., Cells, Incubation, Reagent, etc.); VALUE and DESCRIPTION. 1; Reagent; 3 uL; Protein or buffer (4/3x) 2; Compound; 46 nL; Control inhibitor / compound library 3; Time; 15 min; Room temperature incubation 4; Reagent; 1 uL; Fluorescent labeled peptide (4x) 5; Time; 1000 rpm; Centrifuge 6; Time; 15 min; Room temperature incubation 7; Detection; Ex 480/ Em 540; ViewLux Fluorescence Read NOTES (numbers refer to sequence above) 1; Protein Mixture: C1B1-GST (final concentrations of 1 uM). […] 3; Room temperature incubation. 4; Fluorescent Labeled Peptide: FITC-aIIb (final concentration of 100 nM). Sequence of alphaIIb peptide: Acetyl-[…]-FITC (purity is 95.83%). 5; Centrifuge 1000 rpm (164 g) for 15 seconds. 6; Room temperature incubation. 7; ViewLux Fluorescent Polization Read: excitation = 480(20) / emission = 540(25) S and P; FITC Dichroic mirror.
In the case of `CC(C)=CCCC(C)=CCCC(C)=CCCC(C)=CCCC(C)=CCCC(C)=CCCC(C)=CCCC(C)=CCCC(C)=CCO`, the Potency result was “inactive”. With `O=C1C(c2c(O)[nH]c3ccccc23)=Nc2ccccc21` the entry was “inactive”; with `CCC(=C(c1ccc(O)cc1)c1ccc(OCCNC)cc1)c1ccccc1`, “inactive”. With `C[C@@H](O[C@H]1OCCN(Cc2n[nH]c(=O)[nH]2)[C@@H]1c1ccc(F)cc1)c1cc(C(F)(F)F)cc(C(F)(F)F)c1` the entry was “inactive”; with `CCCC1OC2C[C@@H]3[C@H]4CCC5=CC(=O)C=C[C@]5(C)[C@H]4C(O)C[C@]3(C)[C@]2(C(=O)CO)O1` (stereo not given in full), “inactive”. Next, `CCc1cccc(CC)c1NC(=O)N1Cc2[nH]nc(NC(=O)c3ccc(N4CCN(C)CC4)cc3)c2C1`: “inactive”. As for `Cc1[nH]c(C=C2C(=O)Nc3ccc(S(=O)(=O)N(C)c4cccc(Cl)c4)cc32)c(C)c1C(=O)N1CCN(C)CC1`, the Potency result is “inactive”. `CN1CCN(c2ncc(-c3cc(Cl)cc(Cl)c3Cl)c(N)n2)CC1`: the Potency entry is “inactive”. Next, `CC(=O)OCC(=O)[C@@]12OC(C)(C)O[C@H]1C[C@H]1[C@@H]3C[C@H](F)C4=CC(=O)C=C[C@]4(C)[C@@]3(F)[C@@H](O)C[C@@]12C`: “inactive”. Next, `CN(C)c1ccc(-c2nc3ncc(Cl)c(N4CCN(CC(=O)Nc5nccs5)CC4)c3[nH]2)cc1`: “inactive”; `NC1(C(=O)N[C@@H](CCO)c2ccc(Cl)cc2)CCN(c2ncnc3[nH]ccc23)CC1`: “inactive”; `CC[C@H](C)n1cc(C)c2c(C(=O)NCc3c(C)cc(C)[nH]c3=O)cc(-c3ccc(N4CCNCC4)nc3)cc21`: “inactive”.

For `CC(C)CN(C[C@H](O)[C@H](Cc1ccccc1)NC(=O)O[C@H]1CCOC1)S(=O)(=O)c1ccc(N)cc1`, the Potency entry is “inactive”.

As for `CC1(C)CC(=O)c2c(C(F)(F)F)nn(-c3ccc(C(N)=O)c(NC4CCC(O)CC4)c3)c2C1` (stereo not given), the Potency entry is “inactive”. For `COc1ccc(-c2ccc3ncc4c(c3c2)n(-c2ccc(N3CCNCC3)c(C(F)(F)F)c2)c(=O)n4C)cn1`, the Potency entry was “inactive”. Next, `CC=C(C(=CC)c1ccc(O)cc1)c1ccc(O)cc1`: “inactive”; `N[C@@H](CC(=O)N1CCn2c(nnc2C(F)(F)F)C1)Cc1cc(F)c(F)cc1F`: “inactive”; `CON(C)C(=O)N1N=C(c2cc(F)ccc2F)S[C@]1(CCCN)c1ccccc1`: “inactive”. Next, `CN1CC(=O)N2C(Cc3c([nH]c4ccccc34)[C@H]2c2ccc3c(c2)OCO3)C1=O` (stereo not given in full): “inactive”. As for `C[C@H]1O[C@@H](n2cc(F)c(=O)[nH]c2=O)[C@H](O)[C@H]1O`, the Potency result is “inactive”. With `CN1C(=O)C[C@H](C(=O)N[C@@H](Cc2cnc[nH]2)C(=O)N2CCC[C@@H]2C(N)=O)NC1=O` the entry was “inactive”; with `COC(=O)N1CCN(Cc2cccc(NC(=O)Nc3ccc(C)nc3)c2F)CC1`, “inactive”.

Consider `CN(C)CCCNC(=O)c1ccc(-c2cc(O)c3ncccc3c2)cc1`, for which the Potency entry was “inactive”. With `NC(=O)c1ncn([C@@H]2O[C@H](CO)[C@@H](O)[C@@H]2O)n1` the entry was “inactive”; with `CC1(C)[C@H]2CC[C@]3(C)[C@@H](C(=O)C=C4[C@@H]5C[C@@](C)(C(=O)O)CC[C@]5(C)CC[C@]43C)[C@@]2(C)CC[C@@H]1O`, “inactive”. Next, `C[C@H]1[C@H](O)O[C@@H]2O[C@@]3(C)CC[C@@H]4[C@H](C)CC[C@@H]1[C@@]24OO3`: “inactive”; `CN(C)CC[C@H](CSc1ccccc1)Nc1ccc(S(=O)(=O)NC(=O)c2ccc(N3CCN(Cc4ccccc4-c4ccc(Cl)cc4)CC3)cc2)cc1[N+](=O)[O-]`: “inactive”.

Take `Cc1nn(Cc2ccccc2Cl)c(C)c1CN(C)CC(O)COc1ccc(Cl)cc1` (stereo not given): the Potency entry was “inactive”.

Take `N#CC1(c2cccc(C(=O)Nc3cc(Oc4ccc5nc(NC(=O)C6CC6)sc5n4)ccc3F)c2Cl)CC1`: the Potency entry is “inactive”. Next, `COc1ccc(CCN(C)CCCOc2ccc(S(=O)(=O)c3[nH]c4ccccc4c3C(C)C)cc2)cc1OC`: “inactive”; `OC[C@H]1O[C@@H](O[C@H]2[C@@H](O)[C@@](O)(CO)O[C@@H]2CO)[C@H](O)[C@@H](O)[C@@H]1O`: “inactive”. Turning to `c1cc(OCCN2CCCCC2)cc(-c2n[nH]c3ccc(-c4ncn[nH]4)cc23)c1`, the Potency entry was “inactive”. For `Cc1cnc(Nc2cccc(CN3CCOCC3)c2)nc1Nc1cccc(S(=O)(=O)NC(C)(C)C)c1`, the Potency entry was “inactive”. Next, `CCNC(=O)Nc1ccc(Oc2ncnc(N)c2C=NOC)cc1Cl`: “inactive”; `CCC(C)SSc1ncc[nH]1` (stereo not given): “inactive”. With `COc1cc2c(cc1OC)CC(=O)N(CCCN(C)C[C@H]1Cc3cc(OC)c(OC)cc31)CC2` the entry was “inactive”; with `Oc1cc(O)cc(C=Cc2ccc(O)c(O)c2)c1`, “inactive”; with `NC[C@H]1O[C@H](O[C@@H]2[C@@H](O)[C@@H](O[C@H]3O[C@H](CO)[C@@H](O)[C@H](N)[C@@H]3O)[C@H](N)C[C@@H]2N)[C@H](O)[C@@H](O)[C@H]1O`, “inactive”. Turning to `CCCCCCCCCCCCCCCC(=O)O[C@H]1[C@@H](O)[C@@H](O)[C@@H]([C@H](NC(=O)[C@@H]2C[C@@H](CCC)CN2C)[C@H](C)Cl)O[C@@H]1SC`, the Potency result was “inactive”. With `Cc1ccc(S(=O)(=O)OCC(=O)Nc2ccc(C(=O)O)c(O)c2)cc1` the entry was “inactive”.

For the origin of these results see PubChem BioAssay (NCATS).
